Shown are actives, neighbours in structure and some others; about 2.3% of the full set was active somewhere.
ATXN2 expr inh: Primary qHTS for Inhibitors of ATXN expression. 0.72% of 360,000 active. HEK-293 ATXN2-luciferase reporter, luminescence, 24 h. Potency, µM (series often up to 57 µM), actives largely listed as inhibitors; note: nearly all actives have a fitted effect of over 55% in size
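ATXN2-luciferase reporter cells (luciferase flanked by upstream and downstream ATXN2 gene portions) were treated 24 h at 37 °C with compounds at up to 57 uM. SteadyGlo luminescence gave expression; GF-AFC fluorescence gave viability.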
TGFb inhibitor: qHTS for Inhibitors of TGF-b; HepG2 CAGA-GFP TGF-b/SMAD3 reporter, GFP fluorescence, 18 h; TGF-beta stimulated, 500 pg/mL final; 1.2% of 410,000 active; Potency, µM (doses to about 46.1 µM), hits mostly inhibitors; note: nearly all actives have a fitted effect of over 65% in size
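Cell-based qHTS in HEPG2 carrying a CAGA-GFP Smad reporter; compounds added before 500 pg/mL final TGF-beta, 18 h incubation at 37 degrees C, GFP fluorescence quantified per cell by imaging cytometry.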
HepG2 tox-1: qHTS for Inhibitors of TGF-b: Cytotox Counterscreen; AID 588856, 2011; Potency, µM (highest dose often 46.1 µM), most hits filed as cytotoxic; HepG2 CAGA-GFP viability, ATP luminescence, 18 h; 0.76% of 410,000 active
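HepG2 CAGA-GFP cells (1000/well, DMEM with 1% FBS) received compound, then TGF-beta at 500 pg/mL final, and were incubated 18 hours at 37 degrees C. Viability was read by CellTiter-Glo luminescence. Media-only wells were set as complete cell-killing and DMSO as no toxicity.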
S2 tox: Viability Counterscreen for Primary qHTS for Inhibitors of ATXN expression | Potency, µM (doses to about 56.7 µM), actives largely listed as cytotoxic | AID 651635, 2014 | 0.49% of 400,000 active | S2 cells (HEK-293 line with an ATXN2-luciferase reporter) viability, CellTiter-Fluor protease fluorescence, 24 h; note: nearly all actives have a fitted effect of over 40% in size
TGFb confirm: qHTS for Inhibitors of TGF-b: Confirmation of Cherry Picks; HepG2 CAGA-GFP TGF-b reporter, GFP fluorescence, 18 h; cells stimulated with TGF-beta, 500 pg/mL; shares compounds with TGFb inhibitor; 63% of 1,600 active; Potency, µM (doses to about 46.1 µM), actives largely listed as inhibitors; note: nearly all actives have a fitted effect of over 65% in size
HepG2 tox-2: qHTS for Inhibitors of TGF-b: Cytotox Counterscreen for Cherry Picks; shares compounds with TGFb inhibitor; HepG2 CAGA-GFP viability, ATP luminescence, 18 h; cells stimulated with TGF-beta, 500 pg/mL; Potency, µM (doses to about 46.1 µM), actives largely listed as inhibitors; 27% of 1,600 active; note: nearly all actives have a fitted effect of over 70% in size
TGFb CCL64 inh: qHTS for Inhibitors of TGF-b: CCL64 Cells Orthogonal Assay for Cherry Picks; shares compounds with TGFb inhibitor; CCL64 CAGA-GFP reporter, TGF-b stimulated, GFP fluorescence, 18 h; Potency, µM (titrated, usually from 46.1 µM), usual class: inhibitors; 41% of 1,600 active; note: nearly all actives have a fitted effect of over 65% in size
TGFb COP inh: qHTS for Inhibitors of TGF-b: Hit Validation in HepG2 Cells using COP promoter; shares compounds with TGFb inhibitor; HepG2 COP-GFP TGF-b reporter, GFP fluorescence, 18 h; cells stimulated by added recombinant TGF-beta; Potency, µM (top dose mostly 46.1 µM), most hits filed as inhibitors; 3% of 1,600 active; AID 720537, 2013; note: nearly all actives have a fitted effect of over 70% in size
Of the large screens only hits and unclear results are named; the others gave an inactive call (follow-up assays come after a bar, where shown). Calls come from the whole dose curve; as a rule, active = well fitted curve in the direction sought with a large enough effect; inconclusive = small, poorly fitted or top-dose-only effect, or another doubt; inactive = no such curve, though single readings can be large; an effect the other way counts as inactive or inconclusive.

c1ccc(CNc2ncnc3c2ncn3Cc2ccccc2)cc1	none (no result: ATXN2 expr inh, S2 tox)
CC(=O)Nc1ccc(-c2ccnc3c2CC(C(=O)Nc2ccc(Cl)c(C(F)(F)F)c2)O3)cc1 (stereo not drawn)	ATXN2 expr inh inconclusive, TGFb inhibitor 14.1µM, S2 tox inconclusive | TGFb confirm 8.2µM | HepG2 tox-2 inconclusive | TGFb CCL64 inh 23.1µM | TGFb COP inh inactive
COc1cc2c(cc1OC)C(C)N(C(=O)c1cc3c(C)cc(C)cc3[nH]1)CC2 (stereo not drawn)	ATXN2 expr inh inconclusive, TGFb inhibitor 11.2µM, S2 tox inconclusive | TGFb confirm 16.4µM | HepG2 tox-2 14.6µM | TGFb CCL64 inh inconclusive | TGFb COP inh inactive
COc1ccc(C(=O)C[n+]2cc(Br)cc(Br)c2)cc1	none (no result: ATXN2 expr inh, S2 tox)
COc1cc(-c2nc(SCC(=O)Nc3ccc4c(c3)OCO4)c(-c3ccccc3)[nH]2)cc(OC)c1OC	ATXN2 expr inh inconclusive, S2 tox inconclusive
CN(CC(=O)N1CCN(Cc2ccccc2)CC1)C(=O)Cc1cccc2ccccc12	TGFb inhibitor 14.1µM, S2 tox inconclusive | TGFb confirm inconclusive | HepG2 tox-2 inactive | TGFb CCL64 inh inactive | TGFb COP inh inactive
CC(C)(C)OC(=O)[C@H](Cc1ccccc1)NC(=O)c1nc[nH]c1C(=O)N[C@@H](Cc1ccccc1)C(=O)OC(C)(C)C	ATXN2 expr inh inconclusive, TGFb inhibitor 13µM, S2 tox inconclusive | TGFb confirm 15µM | HepG2 tox-2 inconclusive | TGFb CCL64 inh inconclusive | TGFb COP inh inactive
CC(C)CNS(=O)(=O)c1ccc(CCC(=O)NC2CCCC2)cc1	none
C[C@@H]1CC=C[C@H]2[C@H]1C(=O)N(Cc1ccccc1)[C@H]2c1ccoc1	TGFb inhibitor inconclusive
O=C(c1ccc(Cl)c(Cl)c1)N1CCC(=O)N(C(COCc2ccc(Cl)cc2)Cc2ccccc2)CC1 (stereo not drawn)	ATXN2 expr inh inconclusive, TGFb inhibitor 10µM, S2 tox inconclusive | TGFb confirm 20.6µM | HepG2 tox-2 inconclusive | TGFb CCL64 inh inconclusive | TGFb COP inh inactive
O=C(Nc1cccc(Cl)c1)c1cc(N=Nc2ccc([N+](=O)[O-])cc2Cl)ccc1O	TGFb inhibitor inconclusive, S2 tox inconclusive (no result: ATXN2 expr inh) | TGFb confirm 4.6µM | HepG2 tox-2 5.2µM | TGFb CCL64 inh 2.3µM | TGFb COP inh inactive
Cc1cccc(COCC(Cc2ccccc2)N2CCN(C(=O)c3cc(Cl)cc(Cl)c3)CCC2=O)c1 (stereo not drawn)	ATXN2 expr inh inconclusive, TGFb inhibitor 12.6µM, S2 tox inconclusive | TGFb confirm 8.2µM | HepG2 tox-2 inconclusive | TGFb CCL64 inh 13µM | TGFb COP inh inactive
CCOC(=O)C1CCN(C(=O)c2c(C)oc3c2C(=O)c2ccccc2C3=O)CC1	ATXN2 expr inh inconclusive, TGFb inhibitor 4.47µM, HepG2 tox-1 2.82µM, S2 tox inconclusive | TGFb confirm 2.06µM | HepG2 tox-2 5.17µM | TGFb CCL64 inh 7.31µM | TGFb COP inh 5.8µM
Cc1ccc2c(C(=O)CNC3=NCCS3)c(C)[nH]c2c1	none (no result: ATXN2 expr inh, S2 tox)
COc1ccc(C(O)P(=O)(OCc2ccccc2)c2ccc(N(C)C)cc2)cc1 (stereo not drawn)	none (no result: ATXN2 expr inh)

From PubChem
